Inconclusive results are not listed. A call without a number means that no potency is given here. Unmarked numbers belong to inactive results. Active and inactive are the calls of the source. Calls come from the whole dose curve; as a rule, active = well fitted curve in the direction sought with a large enough effect; inconclusive = small, poorly fitted or top-dose-only effect, or another doubt; inactive = no such curve, though single readings can be large; an effect the other way counts as inactive or inconclusive.

The nature of the first assay: qHTS of pediatric cancer cell lines to identify multiple opportunities for drug repurposing: Confirmatory screen for BT-12 cells (AID 1347112). Note: potency is the fitted concentration of half-maximal effect.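 Note: viability read after 48 h of compound exposure; nearly all actives have a fitted effect of over 55% in size.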 Particulars: BT-12 rhabdoid tumor cells, viability; series mostly up to 45.9 µM. The method in brief:
(§1)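 Cells (500-1,000/well) rested 5 h, then received compounds for 48 h; metabolically active cells were measured by CellTiter-Glo luminescence. Final concentrations spanned up to 46 µM (MIPE, 11-point) or 0.59 nM-46 µM (NPC, 8-point) in primary screens, 11-point in follow-ups.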
(In general: qHTS replaces the single test concentration by a dilution series.)
For `Cc1ccc2nc(N)[nH]c(=O)c2c1Sc1ccncc1`, the Potency result was “inactive”.
As for `O=C1N=C(O)CN1/N=C/c1ccc(-c2ccc([N+](=O)[O-])cc2)o1`, the Potency entry is “inactive”.
Turning to `CCN(CC)CCNC(=O)c1cc(Cl)c(N)cc1OC`, the Potency entry was “inactive”.
On to `C[C@@H]1C[C@H]2[C@@H]3C[C@H](F)C4=CC(=O)C=C[C@]4(C)[C@@]3(F)[C@@H](O)C[C@]2(C)[C@@]1(O)C(=O)CO`, for which the Potency result was “inactive”.
On to `O=c1cc[nH]c(=S)[nH]1`, for which the Potency result is “inactive”.
For the compound `C[C@](N)(Cc1ccc(O)cc1)C(=O)O`, the activity change, negative = cytotoxic was -3.72% [at 5.01 µM].
For `CCCCC/C(C=O)=C\c1ccccc1`, the Potency is 26.1 µM (active).

A short description of another assay: qHTS of pediatric cancer cell lines to identify multiple opportunities for drug repurposing: Confirmatory screen for LAN-5 cells (AID 1347113). Note: nearly all actives have a fitted effect of over 65% in size. Note: potency is the fitted concentration of half-maximal effect. The note with it: LAN-5 neuroblastoma cell viability; series mostly up to 45.9 µM. The method in brief: as §1
As to `Cc1ccc2nc(N)[nH]c(=O)c2c1Sc1ccncc1`, the Potency result is “inactive”.
Same read-out and setting: the entry for `O=C1N=C(O)CN1/N=C/c1ccc(-c2ccc([N+](=O)[O-])cc2)o1` is “inactive”; for `CCCCC/C(C=O)=C\c1ccccc1` it is 5.22 µM (active).

A short description of the next assay: qHTS of pediatric cancer cell lines to identify multiple opportunities for drug repurposing: Confirmatory screen for DAOY cells (AID 1347114). Note: nearly all actives have a fitted effect of over 65% in size. Particulars: DAOY medulloblastoma cells viability, cytotoxicity qHTS; series mostly up to 45.9 µM. In short, it runs like this: (§2)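 Viability measured as metabolically active cells via CellTiter-Glo luminescence following 48 hours of compound exposure, 11-point dilutions in confirmatory testing. 500-1,000 cells/well plated 5 hours before dosing; controls were DMSO and 2.3 µM bortezomib.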
In the case of `Cc1ccc2nc(N)[nH]c(=O)c2c1Sc1ccncc1`, the compound was classed as inactive.
Regarding `O=C(O)CN1C(=O)c2cccc3cccc(c23)C1=O`, the compound was classed as inactive.
On the same count and under the same terms, the value for `CCN(CC)CCNC(=O)c1cc(Cl)c(N)cc1OC` was “inactive”; that for `C[C@@H]1C[C@H]2[C@@H]3C[C@H](F)C4=CC(=O)C=C[C@]4(C)[C@@]3(F)[C@@H](O)C[C@]2(C)[C@@]1(O)C(=O)CO` was “inactive”; that for `O=c1cc[nH]c(=S)[nH]1` was “inactive”.
As for `C[C@](N)(Cc1ccc(O)cc1)C(=O)O`, the activity change, negative = cytotoxic was 9.36% [at 5.01 µM].
In the case of `CCCCC/C(C=O)=C\c1ccccc1`, the result was inactive.

The next assay can be described thus: qHTS of pediatric cancer cell lines to identify multiple opportunities for drug repurposing: Confirmatory screen for NB-EBc1 cells (AID 1347115).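 Note: cells exposed to compound for 48 h before the viability read; nearly all actives have a fitted effect of over 45% in size.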 Note: potency is the fitted concentration of half-maximal effect. Particulars: NB-EBc1 neuroblastoma cells, viability (cytotoxicity); series mostly up to 45.9 µM. The method in brief: as §1
Turning to `Cc1ccc2nc(N)[nH]c(=O)c2c1Sc1ccncc1`, the Potency was 11.7 µM (active).
For `O=C(O)CN1C(=O)c2cccc3cccc(c23)C1=O`, the Potency was 26.1 µM (active).
As for `O=C1N=C(O)CN1/N=C/c1ccc(-c2ccc([N+](=O)[O-])cc2)o1`, the Potency entry is “inactive”.
Regarding `CCN(CC)CCNC(=O)c1cc(Cl)c(N)cc1OC`, the Potency result is “inactive”.
Consider `C[C@@H]1C[C@H]2[C@@H]3C[C@H](F)C4=CC(=O)C=C[C@]4(C)[C@@]3(F)[C@@H](O)C[C@]2(C)[C@@]1(O)C(=O)CO`, for which the Potency result was “inactive”.
On to `O=c1cc[nH]c(=S)[nH]1`, for which the Potency entry is “inactive”.
Regarding `CCCCC/C(C=O)=C\c1ccccc1`, the Potency entry is “inactive”.

A short description of a further assay: qHTS of pediatric cancer cell lines to identify multiple opportunities for drug repurposing: Confirmatory screen for SJ-GBM2 cells (AID 1347116). Note: nearly all actives have a fitted effect of over 60% in size. Note: potency is the fitted concentration of half-maximal effect. The note with it: SJ-GBM2 glioblastoma cells, viability; series mostly up to 45.9 µM. In short, it runs like this:
as §2
Turning to `Cc1ccc2nc(N)[nH]c(=O)c2c1Sc1ccncc1`, the Potency entry was “inactive”.
Still for that read-out and setting: the value for `O=C(O)CN1C(=O)c2cccc3cccc(c23)C1=O` was 16.5 µM (active); that for `O=C1N=C(O)CN1/N=C/c1ccc(-c2ccc([N+](=O)[O-])cc2)o1` was “inactive”.
Turning to `C[C@@H]1C[C@H]2[C@@H]3C[C@H](F)C4=CC(=O)C=C[C@]4(C)[C@@]3(F)[C@@H](O)C[C@]2(C)[C@@]1(O)C(=O)CO`, the Potency entry is “inactive”.
As to `O=c1cc[nH]c(=S)[nH]1`, the Potency result is “inactive”.
For the compound `C[C@](N)(Cc1ccc(O)cc1)C(=O)O`, the activity change, negative = cytotoxic was 8.57% [at 5.01 µM].
As to `CCCCC/C(C=O)=C\c1ccccc1`, the Potency entry was “inactive”.

The record behind these values is PubChem BioAssay (NCATS).
